In all, about 5,500 compounds went through this assay and about 2,000 (36%) were called active. About 18% were inconclusive and are not listed. Cut-off read from the data, not from the text of the source: active = normalized growth mostly below about 0.91 (no sharp cut-off); inconclusive = no clear call, values can overlap the other calls; inactive = mostly above about 0.92. This is one part of the list.
Experiment: chemical genetic growth profiling, strain panel (AID 1159580);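 note: tested at 20 µM; growth read once vehicle control cultures reached saturation at 30 °C; 1 = growth at the plate median or of vehicle wells; lower values mean less growth of the strain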
Details: S. cerevisiae deletion strains, growth OD

Measured: normalized growth

Cc1nc(N)cc(C[n+]2csc(CCO)c2C)n1
inactive: locus YAL021C, strain ccr4, stronger effect = lower value 0.946 | locus YAL026C, strain drs2, stronger effect = lower value 0.974 | locus YAL030W, strain snc1, stronger effect = lower value 0.981 | locus YBL061C, strain skt5, stronger effect = lower value 0.983 | locus YBR009C, strain hhf1, stronger effect = lower value 0.979 | locus YBR023C, strain chs3, stronger effect = lower value 0.998 | locus YBR171W, strain sec66, stronger effect = lower value 0.971 | locus YBR231C, strain swc5, stronger effect = lower value 0.987 | locus YBR279W, strain paf1, stronger effect = lower value 0.985 | locus YCL011C, strain gbp2, stronger effect = lower value 0.966 | locus YCL016C, strain dcc1, stronger effect = lower value 0.992 | locus YCL061C, strain MRC1, stronger effect = lower value 0.977 | locus YCL069W, strain vba3, stronger effect = lower value 0.981 | locus YCR088W, strain abp1, stronger effect = lower value 0.98 | locus YDL005C, strain med2, stronger effect = lower value 0.984 | locus YDL040C, strain nat1, stronger effect = lower value 0.988 | locus YDR001C, strain nth1, stronger effect = lower value 0.974 | locus YDR069C, strain doa4, stronger effect = lower value 0.984 | locus YDR137W, strain rgp1, stronger effect = lower value 0.966 | locus YDR159W, strain sac3, stronger effect = lower value 0.965 | locus YDR195W, strain ref2 0.944 | locus YDR297W, strain sur2, stronger effect = lower value 0.979 | locus YDR334W, strain swr1, stronger effect = lower value 0.955 | locus YDR335W, strain msn5, stronger effect = lower value 0.966 | locus YDR392W, strain spt3, stronger effect = lower value 0.973 | locus YEL003W, strain gim4, stronger effect = lower value 0.971 | locus YEL037C, strain rad23, stronger effect = lower value 0.967 | locus YEL061C, strain CIN8 (second series), stronger effect = lower value 0.974 | locus YER015W, strain faa2, stronger effect = lower value 0.975 | locus YER016W, strain bim1, stronger effect = lower value 0.979 | locus YER111C, strain swi4, stronger effect = lower value 0.992 | locus YER155C, strain BEM2 (second series), stronger effect = lower value 0.975 | locus YFR010W, strain ubp6, stronger effect = lower value 0.962 | locus YGL167C, strain pmr1, stronger effect = lower value 0.973 | locus YGL173C, strain kem1, stronger effect = lower value 0.979 | locus YGL227W, strain vid30, stronger effect = lower value 0.987 | locus YGL240W, strain doc1, stronger effect = lower value 0.98 | locus YGL253W, strain hxk2, stronger effect = lower value 0.986 | locus YHR013C, strain ard1, stronger effect = lower value 0.986 | locus YHR027C, strain rpn1, stronger effect = lower value 0.988 | locus YHR030C, strain SLT2, stronger effect = lower value 0.954 | locus YHR079C, strain IRE1, stronger effect = lower value 0.942 | locus YHR142W, strain chs7, stronger effect = lower value 0.963 | locus YJL092W, strain hpr5, stronger effect = lower value 0.966 | locus YJL095W, strain BCK1 (second series), stronger effect = lower value 0.978 | locus YJL095W, strain BCK1, stronger effect = lower value 0.968 | locus YJL115W, strain asf1, stronger effect = lower value 0.969 | locus YJL129C, strain trk1, stronger effect = lower value 0.965 | locus YJL154C, strain vps35, stronger effect = lower value 0.988 | locus YJL164C, strain tpk1, stronger effect = lower value 0.985 | locus YJL166W, strain qcr8, stronger effect = lower value 0.981 | locus YJL187C, strain SWE1, stronger effect = lower value 0.99 | locus YJR066W, strain TOR1, stronger effect = lower value 0.932 | locus YKL160W, strain elf1, stronger effect = lower value 0.981 | locus YKR026C, strain gcn3, stronger effect = lower value 0.97 | locus YKR091W, strain srl3, stronger effect = lower value 0.978 | locus YLL001W, strain dnm1, stronger effect = lower value 0.983 | locus YLL026W, stronger effect = lower value 0.988 | locus YLL041C, strain sdh2, stronger effect = lower value 0.98 | locus YLR027C, strain aat2, stronger effect = lower value 0.986 | locus YLR113W, strain HOG1, stronger effect = lower value 0.941 | locus YLR221C, strain rsa3, stronger effect = lower value 0.982 | locus YLR258W, strain gsy2, stronger effect = lower value 0.986 | locus YLR262C, strain YPT6 (second series), stronger effect = lower value 0.992 | locus YLR320W, strain mms22, stronger effect = lower value 0.988 | locus YLR342W, strain FKS1, stronger effect = lower value 0.991 | locus YLR357W, strain rsc2, stronger effect = lower value 0.99 | locus YLR370C, strain arc18, stronger effect = lower value 0.979 | locus YLR384C, strain iki3, stronger effect = lower value 0.983 | locus YML120C, strain ndi1, stronger effect = lower value 0.962 | locus YMR058W, strain fet3, stronger effect = lower value 0.969 | locus YMR125W, strain sto1, stronger effect = lower value 0.946 | locus YMR129W, stronger effect = lower value 0.97 | locus YMR205C, strain PFK2, stronger effect = lower value 1.01 | locus YMR231W, strain pep5, stronger effect = lower value 0.992 | locus YNL071W, strain lat1, stronger effect = lower value 0.988 | locus YNL183C, strain NPR1, stronger effect = lower value 0.926 | locus YNL209W, strain ssb2, stronger effect = lower value 0.981 | locus YNL248C, strain rpa49, stronger effect = lower value 0.948 | locus YNL322C, strain KRE1 (second series), stronger effect = lower value 0.964 | locus YNR049C, strain mso1, stronger effect = lower value 0.978 | locus YOR001W, strain rrp6, stronger effect = lower value 0.95 | locus YOR070C, strain gyp1, stronger effect = lower value 0.998 | locus YOR080W, strain dia2, stronger effect = lower value 0.971 | locus YOR083W, strain WHI5, stronger effect = lower value 0.969 | locus YOR106W, strain vam3, stronger effect = lower value 0.972 | locus YOR231W, strain MKK1, stronger effect = lower value 0.96 | locus YOR265W, strain rbl2, stronger effect = lower value 0.983 | locus YOR270C, strain vph1, stronger effect = lower value 0.94 | locus YOR290C, strain snf2, stronger effect = lower value 0.975 | locus YPL051W, strain arl3, stronger effect = lower value 0.996 | locus YPL078C, strain atp4, stronger effect = lower value 0.976 | locus YPL106C, strain sse1, stronger effect = lower value 0.953 | locus YPL240C, strain hsp82, stronger effect = lower value 0.972 | locus YPL256C, strain CLN2, stronger effect = lower value 0.95
